Data on 40 compounds can be found in the supplement of paper PMC10981050.

Where a name gives a salt, the structure may show the parent alone.

The subject of the first test is OCI-AML2. Nature of the test: cell viability relative to vehicle control; higher = less cytotoxic. The following applies: 10 µM; SRSF2 genotype: P95H/wt. The gist of the method:
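CRISPR-edited SRSF2 P95 mutant and isogenic wild-type clones of four leukaemia lines were screened against Selleck bioactive, kinase and epigenetic probe libraries, with identity-inconsistent compounds removed. Compounds were acoustically dispensed into 384-well plates at a single 10 µM dose, with 2000 cells in 50 µL medium per well. After 48 h, supernatant was removed and CellTiter-Glo luminescence was read. Viability was expressed as percent of the on-plate DMSO vehicle control, analysed in Genedata Screener.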
A word on the cell viability: it is a read-out of living cells in per cent, often relative to untreated cells. For the compound `C[C@H](NC(=O)CCc1nc2ccccc2c(=O)[nH]1)c1ccccc1`, the cell viability came to 105%.

As for `N#CC(=Cc1cn(-c2ccccc2)c2ccccc12)C(=O)O`, the cell viability came to 91%.

As for `COc1cc2nc(N3CCN(C(=O)C4CCCO4)CC3)nc(N)c2cc1OC` (configuration not stated) [Terazosin HCl], the cell viability is 103%.

In the case of `C[C@@H]1CC(=O)NN=C1c1ccc(NN=C(C#N)C#N)cc1` [Levosimendan], the cell viability was found to be 69.8%.

For `Cn1c(-c2ccccc2C(F)(F)F)nnc1C12CCC(c3noc(C4CC(F)(F)C4)n3)(CC1)CC2`, the cell viability stood at 99%.

For the compound `CCCCCCCCCCCCCCCC(=O)OCC(O)C1OC(=O)C(O)=C1O` [L-Ascorbyl 6-palmitate], the cell viability worked out at 103%.

With `OC[C@H]1O[C@@H](Oc2ccc(O)cc2)[C@H](O)[C@@H](O)[C@@H]1O` [Arbutin (Uva, p-Arbutin)], the cell viability was 100%.

Consider `CC[C@H](C)C(=O)O[C@H]1C[C@H](O)C=C2C=C[C@H](C)[C@H](CC[C@@H](O)C[C@@H](O)CC(=O)O)[C@H]21` [Pravastatin sodium], for which the cell viability amounted to 91%.

In the case of `C[C@H]1CNC(=O)c2cnn3ccc(nc23)N[C@H](C)c2cc(F)ccc2O1`, the cell viability amounted to 8.06%.

For the compound `COc1cc2c(cc1OC(C)C)[C@H](c1ccc(Cl)cc1)N(c1ccc(N(C)C[C@H]3CC[C@H](N4CCN(C)C(=O)C4)CC3)cc1)C(=O)C2`, the cell viability is 0.22%.

As to `CSCC[C@H](NC(=O)[C@H](CC(C)C)NC(=O)[C@H](Cc1c[nH]c2ccccc12)NC(=O)[C@H](CCC(N)=O)NC(=O)[C@@H](NC(=O)[C@H](Cc1ccccc1)NC(=O)[C@H](CC(=O)O)NC(=O)[C@H](CCC(N)=O)NC(=O)[C@H](C)NC(=O)[C@H](CCCNC(=N)N)NC(=O)[C@H](CCCNC(=N)N)NC(=O)[C@H](CO)NC(=O)[C@H](CC(=O)O)NC(=O)[C@H](CC(C)C)NC(=O)[C@H](Cc1ccc(O)cc1)NC(=O)[C@H](CCCCN)NC(=O)[C@H](CO)NC(=O)[C@H](Cc1ccc(O)cc1)NC(=O)[C@H](CC(=O)O)NC(=O)[C@H](CO)NC(=O)[C@@H](NC(=O)[C@H](Cc1ccccc1)NC(=O)[C@@H](NC(=O)CNC(=O)[C@H](CCC(N)=O)NC(=O)[C@H](CO)NC(=O)[C@@H](N)Cc1cnc[nH]1)[C@@H](C)O)[C@@H](C)O)C(C)C)C(=O)N[C@@H](CC(N)=O)C(=O)N[C@H](C(=O)O)[C@@H](C)O` [Glucagon HCl], the cell viability was found to be 103%.

For `CC(=O)O[C@]1(C)CC[C@@]23C[C@H]1C(C)(C)[C@@H]2CC[C@H]3C` [Cedryl acetate], the cell viability stood at 112%.

As for `OC(CN1CCN(c2cccc(Cl)c2)CC1)C(c1ccccc1)c1ccccc1` (configuration not stated), the cell viability was 86.9%.

For `C[C@@H]1O[C@@H](OC[C@H]2O[C@@H](Oc3c(-c4ccc(O)c(O)c4)oc4cc(O)cc(O)c4c3=O)[C@H](O)[C@@H](O)[C@@H]2O)[C@H](O)[C@H](O)[C@H]1O` [Rutin (Rutoside)], the cell viability amounted to 105%.

In the case of `CC(C)(F)C[C@H](N[C@@H](c1ccc(-c2ccc(S(C)(=O)=O)cc2)cc1)C(F)(F)F)C(=O)NC1(C#N)CC1` [Odanacatib (MK 0822)], the cell viability came to 101%.

On to `CCCCCCCCCCCCCCCc1cccc(O)c1C(=O)O` [Anacardic Acid], for which the cell viability came out at 87.5%.

Take `Cc1ccc(NC(=O)Nc2cc(C(F)(F)F)ccc2F)cc1Nc1ccc2c(c1)NC(=O)/C2=C\c1ccc[nH]1`: the cell viability amounted to 74.4%.

With `COc1ccc(/C=C/C(=O)C2(C(=O)/C=C/c3ccc(OC)c(OC)c3)CCCCC2)cc1OC`, the cell viability came to 0.35%.

In the case of `Cc1ccc(C)c(OCCCC(C)(C)C(=O)O)c1` [Gemfibrozil (Lopid)], the cell viability was 106%.

Consider `NC(=O)c1cccc(-c2cccc(OC(=O)NC3CCCCC3)c2)c1`, for which the cell viability turned out to be 88.6%.

Consider `NC(=O)c1noc([C@H](CCCC2CCCCC2)CC(=O)NO)n1`, for which the cell viability was found to be 15.1%.

On to `COC(=O)Nc1nc2cc([S+]([O-])c3ccccc3)ccc2[nH]1` (configuration not stated) [Oxfendazole], for which the cell viability was 80%.

As for `Cc1cnc(C(=O)NCCc2ccc(S(=O)(=O)NC(=O)NC3CCCCC3)cc2)cn1` [Glipizide (Glucotrol)], the cell viability was 96.6%.

For `CC(C)c1nc(N(C)S(C)(=O)=O)nc(-c2ccc(F)cc2)c1/C=C/[C@@H](O)C[C@@H](O)CC(=O)O` [Rosuvastatin Calcium], the cell viability was determined as 105%.

On to `COc1ccc(-c2coc3cc(O)ccc3c2=O)cc1` [Formononetin (Formononetol)], for which the cell viability turned out to be 86.7%.

For `COc1ccc(OC)c(C2C(C#N)=C(N)Oc3n[nH]c(-c4ccc5ccccc5c4)c32)c1` (configuration not stated), the cell viability is 105%.

Take `CCN1C(=O)CNc2ncc(-c3ccc(-c4nc[nH]n4)nc3C)nc21`: the cell viability is 8.07%.

Consider `CN(C)c1ccc2nc3c(C(=O)O)cc(=O)c(O)c-3oc2c1` [Gallocyanine], for which the cell viability came out at 84%.

The test is the same for the next values; noted with them: 10 µM; SRSF2 genotype: wt/wt.
Regarding `C#Cc1cccc(Nc2ncnc3cc(OCCOC)c(OCCO)cc23)c1` [OSI-420 (Desmethyl Erlotinib)], the cell viability came out at 37.5%.

As for `O=C(O)Cc1ccccc1Nc1c(Cl)cccc1Cl` [Diclofenac Sodium], the cell viability was 102%.

In the case of `CC[C@H](C)C(=O)O[C@H]1C[C@@H](C)C=C2C=C[C@H](C)[C@H](CC[C@@H]3C[C@@H](O)CC(=O)O3)[C@H]21` [Lovastatin (Mevacor)], the cell viability worked out at 77.8%.

Consider `Clc1ccc2c(c1)CCc1cccnc1C2=C1CCNCC1` [Desloratadine], for which the cell viability was 81.9%.

Turning to `CNCCCC12CCC(c3ccccc31)c1ccccc12` [Maprotiline hydrochloride], the cell viability was found to be 56.8%.

In the case of `NC(=O)OCC(COC(N)=O)c1ccccc1` [Felbamate], the cell viability came out at 113%.

With `CCN(CC)CCOCCOC(=O)C1(c2ccccc2)CCCC1` [Pentoxyverine Citrate], the cell viability was found to be 97%.

`Cn1cc(C2=C(c3ccc(Cl)cc3Cl)C(=O)NC2=O)c2ccccc21`: the cell viability stood at 107%.

With `Clc1ccc(C(Cn2ccnc2)OCc2ccc(Sc3ccccc3)cc2)c(Cl)c1` (configuration not stated) [Fenticonazole nitrate], the cell viability was 69.1%.

With `CC1(C)CCC(CN2CCN(c3ccc(C(=O)NS(=O)(=O)c4ccc(NCC5CCOCC5)c([N+](=O)[O-])c4)c(Oc4cnc5[nH]ccc5c4)c3)CC2)=C(c2ccc(Cl)cc2)C1` [Venetoclax (ABT-199, GDC-0199)], the cell viability came to 10.2%.

Consider `C[N+]1(C)CCCC1C(=O)[O-]` (configuration not stated) [Stachydrine], for which the cell viability worked out at 102%.

Regarding `CC1(C)[C@@H](O[C@H]2O[C@H](C(=O)O)[C@@H](O)[C@H](O)[C@H]2O[C@@H]2O[C@H](C(=O)O)[C@@H](O)[C@H](O)[C@H]2O)CC[C@]2(C)[C@H]3C(=O)C=C4[C@@H]5C[C@@](C)(C(=O)O)CC[C@]5(C)CC[C@@]4(C)[C@]3(C)CC[C@@H]12` [Dipotassium glycyrrhizinate], the cell viability was 105%.

With `C[C@H](NC(=O)CCc1nc2ccccc2c(=O)[nH]1)c1ccccc1`, the cell viability turned out to be 121%.

Regarding `N#CC(=Cc1cn(-c2ccccc2)c2ccccc12)C(=O)O`, the cell viability is 95.4%.

With `COc1cc2nc(N3CCN(C(=O)C4CCCO4)CC3)nc(N)c2cc1OC` (configuration not stated) [Terazosin HCl], the cell viability turned out to be 104%.

Regarding `C[C@@H]1CC(=O)NN=C1c1ccc(NN=C(C#N)C#N)cc1` [Levosimendan], the cell viability came out at 67.1%.

In the case of `Cn1c(-c2ccccc2C(F)(F)F)nnc1C12CCC(c3noc(C4CC(F)(F)C4)n3)(CC1)CC2`, the cell viability was 94.8%.

With `CCCCCCCCCCCCCCCC(=O)OCC(O)C1OC(=O)C(O)=C1O` [L-Ascorbyl 6-palmitate], the cell viability was determined as 106%.

Turning to `OC[C@H]1O[C@@H](Oc2ccc(O)cc2)[C@H](O)[C@@H](O)[C@@H]1O` [Arbutin (Uva, p-Arbutin)], the cell viability was determined as 107%.

On to `CC[C@H](C)C(=O)O[C@H]1C[C@H](O)C=C2C=C[C@H](C)[C@H](CC[C@@H](O)C[C@@H](O)CC(=O)O)[C@H]21` [Pravastatin sodium], for which the cell viability was 105%.

For `C[C@H]1CNC(=O)c2cnn3ccc(nc23)N[C@H](C)c2cc(F)ccc2O1`, the cell viability worked out at 19.4%.

In the case of `COc1cc2c(cc1OC(C)C)[C@H](c1ccc(Cl)cc1)N(c1ccc(N(C)C[C@H]3CC[C@H](N4CCN(C)C(=O)C4)CC3)cc1)C(=O)C2`, the cell viability came out at 2.94%.

Turning to `CSCC[C@H](NC(=O)[C@H](CC(C)C)NC(=O)[C@H](Cc1c[nH]c2ccccc12)NC(=O)[C@H](CCC(N)=O)NC(=O)[C@@H](NC(=O)[C@H](Cc1ccccc1)NC(=O)[C@H](CC(=O)O)NC(=O)[C@H](CCC(N)=O)NC(=O)[C@H](C)NC(=O)[C@H](CCCNC(=N)N)NC(=O)[C@H](CCCNC(=N)N)NC(=O)[C@H](CO)NC(=O)[C@H](CC(=O)O)NC(=O)[C@H](CC(C)C)NC(=O)[C@H](Cc1ccc(O)cc1)NC(=O)[C@H](CCCCN)NC(=O)[C@H](CO)NC(=O)[C@H](Cc1ccc(O)cc1)NC(=O)[C@H](CC(=O)O)NC(=O)[C@H](CO)NC(=O)[C@@H](NC(=O)[C@H](Cc1ccccc1)NC(=O)[C@@H](NC(=O)CNC(=O)[C@H](CCC(N)=O)NC(=O)[C@H](CO)NC(=O)[C@@H](N)Cc1cnc[nH]1)[C@@H](C)O)[C@@H](C)O)C(C)C)C(=O)N[C@@H](CC(N)=O)C(=O)N[C@H](C(=O)O)[C@@H](C)O` [Glucagon HCl], the cell viability is 109%.

With `CC(=O)O[C@]1(C)CC[C@@]23C[C@H]1C(C)(C)[C@@H]2CC[C@H]3C` [Cedryl acetate], the cell viability was 110%.

Turning to `OC(CN1CCN(c2cccc(Cl)c2)CC1)C(c1ccccc1)c1ccccc1` (configuration not stated), the cell viability was found to be 89.1%.

With `C[C@@H]1O[C@@H](OC[C@H]2O[C@@H](Oc3c(-c4ccc(O)c(O)c4)oc4cc(O)cc(O)c4c3=O)[C@H](O)[C@@H](O)[C@@H]2O)[C@H](O)[C@H](O)[C@H]1O` [Rutin (Rutoside)], the cell viability came to 115%.

As to `CC(C)(F)C[C@H](N[C@@H](c1ccc(-c2ccc(S(C)(=O)=O)cc2)cc1)C(F)(F)F)C(=O)NC1(C#N)CC1` [Odanacatib (MK 0822)], the cell viability stood at 102%.

As for `CCCCCCCCCCCCCCCc1cccc(O)c1C(=O)O` [Anacardic Acid], the cell viability came to 83.5%.

Take `Cc1ccc(NC(=O)Nc2cc(C(F)(F)F)ccc2F)cc1Nc1ccc2c(c1)NC(=O)/C2=C\c1ccc[nH]1`: the cell viability amounted to 70.1%.
